Measured values as given in the supplement of paper PMC12340641.
Counter-ions that a name gives are not always drawn.

Test system: HEK293FT dCK*-only
Test: relative growth in counter assay (no AraC = 100%, AraC + DMSO = 0%); higher = more growth rescue independent of IKZF1
Conditions: compound concentration: 5 uM; AraC concentration: 0.3 uM; overnight pretreatment + 4 days AraC
Method in brief: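 Counter assay in HEK293FT cells expressing dCK* alone (300/well, 384-well). Cells received 5 μM compound 2 h after seeding, then after overnight at 37 °C a nucleoside suicide substrate at 0.3 μM plus medium for 4 days. On day 5, Hoechst 33342-stained nuclei were counted by imaging. Relative growth was normalised per plate to wells without suicide substrate (100%) and substrate plus vehicle (0%).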

| SMILES | relative growth in counter assay |
| --- | --- |
| NC(=O)c1cn([C@@H]2O[C@H](CO)[C@@H](O)[C@H]2O)c2ncnc(N)c2c1=O | -10.5% |
| O=C(CCCCCCC(O)=NO)Nc1ccccc1 [Vorinostat] | -31.4% |
| COC(=O)C1=C(C)NC(C)=C(C(=O)OCC(C)C)C1c1ccccc1[N+](=O)[O-] (stereo not drawn) [Nisoldipine] | -8.81% |
| CCCCCCCCCCCC1=C(O)C(=O)C=C(O)C1=O [embelin] | -6.94% |
| O=C(O)c1cc(/N=N/c2ccc(O)c(C(=O)O)c2)ccc1O | -4.73% |
| Nc1nnc(-c2cccc(Cl)c2Cl)c(N)n1 | 0.9% |
| Nc1ncn([C@@H]2O[C@H](CO)C(O)C2O)c(=O)n1 (stereo partly drawn) [Azacitidine] | 4.37% |
| N=c1ccn2c(n1)O[C@H]1[C@H](O)[C@@H](CO)O[C@H]12 [Cyclocytidine HCl] | -34% |
| CN(C)c1ccc2nc3ccc(N(C)C)cc3[s+]c2c1 | -29.4% |
| c1ccc(C(NCCNC(c2ccccc2)c2ccccc2)c2ccccc2)cc1 | 3.27% |

Test system: HEK293FT dCK*-IKZF1
Test: relative growth recovery (pomalidomide 10 uM = 100%, DMSO = 0%); higher = more growth rescue (IKZF1 fusion degradation)
Conditions: compound concentration: 5 uM; AraC concentration: 0.3 uM; overnight pretreatment + 4 days AraC
Method in brief: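 HEK293FT cells stably expressing a dCK*-IKZF1 fusion (300/well, 384-well) received 5 μM compound 2 h after seeding. After overnight at 37 °C they received a nucleoside suicide substrate at 0.3 μM plus medium for 4 days. On day 5, Hoechst 33342-stained nuclei were counted by whole-well imaging. Growth recovery was normalised per plate to a reference degrader (100%) and vehicle (0%); values are means of duplicates run on different days.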

| SMILES | relative growth recovery |
| --- | --- |
| Clc1ccc(C(Cn2ccnc2)OCc2c(Cl)cccc2Cl)c(Cl)c1 (stereo not drawn) [Isoconazole nitrate (Travogen)] | -3.42% |
| CCC(=O)O[C@@H]1CC(=O)O[C@H](C)C/C=C/C=C/[C@H](OC(C)=O)[C@H](C)C[C@H](CC=O)[C@H](O[C@@H]2O[C@H](C)[C@@H](O[C@H]3C[C@@](C)(OC(C)=O)[C@@H](OC(=O)CC)[C@H](C)O3)[C@H](N(C)C)[C@H]2O)[C@H]1OC [Midecamycin Acetate] | 0.995% |
| Cc1cc(Nc2ncc(Cl)c(Nc3ccccc3S(=O)(=O)C(C)C)n2)c(OC(C)C)cc1C1CCN(CC(=O)NCCNc2cccc3c2C(=O)N(C2CCC(=O)NC2=O)C3=O)CC1 (stereo not drawn) | 24.8% |
| COc1ccc2cc1Oc1ccc(cc1)C[C@H]1c3cc(c(OC)cc3CCN1C)Oc1c(OC)c(OC)cc3c1[C@H](C2)N(C)CC3 [Tetrandrine (Fanchinine)] | -3.42% |
| C[C@H]1COC2=C1C(=O)C(=O)c1c2ccc2c1CCCC2(C)C [Cryptotanshinone] | -0.045% |
| O=C1Nc2ccc(I)cc2/C1=C/c1cc(Br)c(O)c(Br)c1 | -2.06% |
| OCCN=CCNc1ccc(NCCNCCO)c2c(O)c3c(O)ccc(O)c3c(O)c12 [Mitoxantrone HCl] | -13.6% |
| O=C(Nc1ccc(Cl)nc1)c1ccc(Cl)cc1 | 3.85% |
| CSc1nc2cc(Cl)c(Oc3cccc(Cl)c3Cl)cc2[nH]1 | 0.015% |
| COC(=O)Nc1ccc(-c2nc(N3CCOCC3)c3cnn(C4CCN(Cc5cccnc5)CC4)c3n2)cc1 | -12.9% |
| C[C@@H]1CC2C3CCC4=CC(=O)C=C[C@]4(C)[C@@]3(F)[C@@H](O)C[C@]2(C)[C@H]1C(=O)CO (stereo partly drawn) | -0.19% |
| COc1cccc2c1C(=O)c1c(O)c3c(c(O)c1C2=O)C[C@@](O)(C(=O)CO)C[C@@H]3O[C@H]1C[C@H](N)[C@@H](O)[C@H](C)O1 [Epirubicin Hydrochloride] | -13.7% |
| CO[C@H]1/C=C/O[C@@]2(C)Oc3c(C)c(O)c4c(O)c(c(/C=N/N5CCN(C)CC5)c(O)c4c3C2=O)NC(=O)/C(C)=C\C=C\[C@H](C)[C@H](O)[C@@H](C)[C@@H](O)[C@@H](C)[C@H](OC(C)=O)[C@@H]1C | -2.5% |
| COc1cccc2c(O)c3c(O)c4c(c(O)c3c(O)c12)=C(O[C@H]1C[C@H](N)[C@@H](O)[C@H](C)O1)C[C@](O)(C(=O)CO)C=4 [Epirubicin HCl] | -13.6% |
| O=c1c(O)c(-c2cc(O)c(O)c(O)c2)oc2cc(O)cc(O)c12 [Myricetin (Cannabiscetin)] | -0.905% |
| OCCN1CCN(CCCN2c3ccccc3Sc3ccc(C(F)(F)F)cc32)CC1 | 3.6% |
| S=C=Nc1ccc(N=C=S)cc1 | -1.61% |
| CN(C)c1ccc2c(c1)Sc1cc(N(C)C)ccc1N2.CS(=O)(=O)O [Leucomethylene blue (Mesylate)] | -10.3% |
| CN1CCN(CCCN2c3ccccc3Sc3ccc(C(F)(F)F)cc32)CC1 | 3.05% |
| CCCSc1ccc2[nH]c(NC(=O)OC)nc2c1 [Albendazole] | -0.675% |
| O=C(OOC(=O)c1ccccc1)c1ccccc1 | 1.32% |
| O=C1C=CC(=O)C2=C1C1c3ccccc3C2c2ccccc21 | -0.735% |
| COc1cc(C(=O)NS(=O)(=O)c2ccccc2C)ccc1Cc1cn(C)c2ccc(NC(=O)OC3CCCC3)cc12 [Zafirlukast] | -5.17% |
